In PMC5540273 (PLoS ONE, 2017):

Assays:
Settings in all cases: concentration: 1 μM, replicates: in singlicate; n = 1
[1] = test system: DAPK2
[2] = test system: DAPK3
[3] = test system: T1, DCAMKL1
T1 construct: gene DCLK1

[4] = test system: T2, DCAMKL2
T2 construct: gene DCLK2

[5] = test system: T3, DCAMKL3
T3 construct: gene DCLK3

[6] = test system: DDR1
[7] = test system: DDR2
[8] = test system: T4, DLK
T4 construct: gene MAP3K12

[9] = test system: T5, DMPK2
T5 construct: gene CDC42BPG

[10] = test system: DMPK
[11] = test system: T6, DRAK1
T6 construct: gene STK17A

[12] = test system: T7, DRAK2
T7 construct: gene STK17B

[13] = test system: DYRK1A
[14] = test system: DYRK1B
[15] = test system: DYRK2
[16] = test system: EGFR
[17] = test system: EIF2AK1
[18] = test system: EPHA1
[19] = test system: EPHA2
[20] = test system: EPHA3
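Note: KINOMEscan kinase panel screen.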

SMILES	%Inh [1]	%Inh [2]	%Inh [3]	%Inh [4]	%Inh [5]	%Inh [6]	%Inh [7]	%Inh [8]	%Inh [9]	%Inh [10]	%Inh [11]	%Inh [12]	%Inh [13]	%Inh [14]	%Inh [15]	%Inh [16]	%Inh [17]	%Inh [18]	%Inh [19]	%Inh [20]
Cl.O=C(Nc1cccc(-c2nn3ncccc3c2-c2ccnc(Nc3cccnc3)n2)c1)c1c(F)cccc1F [GSK312879]	27%	6%	12%	0%	0%	94.4%	4%	14%	13%	15%	1%	0%	22%	18%	6%	98.9%	17%	4%	0%	2%
Clc1cc(Cl)cc(Nc2ccnc(Nc3cc(Cl)cc(Cl)c3)n2)c1 [GSK175726]	19%	23%	0%	0%	0%	6%	24%	11%	18%	0%	0%	6%	0%	19%	0%	38%	0%	54%	46%	21%
COc1ccc(Nc2nccc(-c3cccc(NC(=O)c4cc5cc(F)ccc5[nH]4)c3)n2)cc1 [GSK1229782]	11%	6%	4%	0%	4%	0%	39%	37%	13%	25%	24%	0%	5%	25%	12%	22%	10%	56%	9%	35%
CC(C)(C)c1ccc(C(=O)Nc2cn3cc(Cl)ccc3n2)cc1	0%	3%	15%	0%	18%	0%	20%	0%	0%	0%	5%	20%	47%	65%	0%	0%	0%	0%	0%	65%
CCn1c(-c2ccccn2)nc2cnccc21 [SB-736398]	0%	13%	5%	0%	0%	0%	39%	53%	0%	0%	5%	8%	19%	11%	0%	15%	0%	21%	6%	0%
Cn1ccc2ncnc(Oc3ccc(Nc4nc5ccccc5[nH]4)cc3)c21	0%	3%	0%	0%	0%	0%	16%	0%	0%	0%	0%	2%	0%	5%	0%	0%	0%	0%	0%	2%
CC1=C(C(=O)Nc2cc3cn[nH]c3cc2F)C(c2ccc(C(F)(F)F)cc2)CC(=O)N1 (stereo not shown) [GSK429286]	0%	24%	4%	7%	39%	3%	0%	0%	0%	0%	0%	12%	21%	0%	0%	33%	0%	22%	14%	0%
Nc1nc(-c2nccs2)c(-c2ccnc3ccccc23)s1 [GW693542]	0%	10%	13%	0%	6%	9%	5%	33%	6%	100%	9%	0%	20%	25%	7%	26%	3%	5%	3%	0%
CC(=O)Nc1nc2cnc(Nc3cc(NC(=O)c4cccc(CCC#N)c4)ccc3C)nc2s1	6%	8%	12%	13%	12%	100%	86%	0%	3%	12%	0%	0%	0%	42%	0%	6%	21%	0%	34%	0%
CC(C)(C)c1ccc(C(=O)Nc2cn3cc(-c4cccnc4)ccc3n2)cc1	13%	8%	45%	12%	25%	24%	0%	0%	17%	5%	10%	5%	42%	65%	51%	17%	3%	12%	12%	9%
COc1cccc(-c2cc(-c3c[nH]nc3-c3ccccn3)ccn2)c1 [GW680338]	22%	23%	13%	0%	0%	3%	37%	28%	6%	0%	0%	2%	13%	14%	1%	31%	2%	0%	0%	11%
